From PubChem BioAssay
A selection: hits, their analogues and other compounds. The true share with any hit is near 3.9%.
C8 TRAIL sens: sensitizes caspase-8 expressing cells to TRAIL; inhibition (viability loss, TRAIL sensitization), % at 10 µM; actives 1% (n = 360,000); AID 624354; NB7+C8 cells + TRAIL, ATPlite viability luminescence;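 active = compounds causing at least 50% loss of cell viability in the single-dose screen, relative to plate controls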
HIF-2a block: HIF-2a inhibition | inhibition, % at 18.8 µM | actives 0.72% (n = 360,000) | 786-0 RCC cells HIF-2a reporter, luciferase luminescence, overnight;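 active = inhibition of the luminescence signal of 40% or more relative to plate controls, in a single-dose primary screen at 18.75 µM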
HSP90 refold inh: HSP90 refolding inhibition in rabbit reticulocyte lysate. luciferase refolding luminescence, 3 h. inhibition, % at 5.6 µM. actives 0.91% (n = 290,000). AID 1789;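 active = inhibition above the screen-wide mean plus 3 SD, computed separately per campaign, cut at about 16% in these data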;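 also: 0% = DMSO wells and 100% = 60 µM geldanamycin wells; inhibitors lower the luminescence because luciferase stays unfolded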
TWEAK Fn14 block: blocks TWEAK-Fn14 interaction in a reporter cell assay. actives 2% (n = 360,000). TWEAK-stimulated Fn14 reporter cells, luciferase luminescence, 8 h. inhibition, % at 10 µM; in the data active = inhibition above about 50%
TROY NFkB inh: inhibitors of TROY-dependent NF-kB signaling; Q293 LMP1-TROYcd NF-kB luciferase reporter, 4 h; inhibition, % at 10 µM; actives 0.98% (n = 360,000); AID 1347056;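 active = compounds whose plate-normalised and pattern-corrected inhibition of the luciferase reporter signal at the single screening dose is 50% or more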
aSyn 5UTR inh: MLPCN primary screen, SNCA 5' untranslated region. actives 0.82% (n = 300,000). alpha-synuclein 5'UTR reporter, inhibitor activity. AID 1813. inhibition, % (tested at 7.5 µM); in the data active = inhibition above about 60%;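 also: H4 neuroglioblastoma cells stably carrying SNCA 5'UTR luciferase fusion; 0% = DMSO wells and 100% = positive control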
* = called active by the depositor; ? = inconclusive; . = no result given.

SMILES	C8 TRAIL sens	HIF-2a block	HSP90 refold inh	TWEAK Fn14 block	TROY NFkB inh	aSyn 5UTR inh
CCOC(=O)c1cnc2c(-c3ccccc3)cnn2c1C	58*	-263	-2	-8	-44	-112
CCN(C[C@H]1N[C@@](C)(C(=O)OC)[C@H]2C(=O)N(Cc3ccccc3)C(=O)[C@@H]12)C(=O)Nc1ccc(C)cc1	-7	1	.	-17	-33	.
CS(=O)(=O)c1ccc(C(=O)OCC(=O)N2CCN(CCC3CCCCC3)CC2)cc1[N+](=O)[O-]	89*	80*	.	79*	34	.
OC[C@H]1O[C@@H](n2cnc3c(NCc4ccco4)ncnc32)[C@H](O)[C@@H]1O	48	-126	.	22	2	.
Cc1ccc2oc(C(=O)Nc3nnc(C)s3)c(C)c2c1	45	-188	-4	31	-21	-68
CC1CCCN(c2ncnc3c2cnn3-c2ccccc2)C1 (stereo not drawn)	86*	18	.	92*	80*	?
Cc1cc(OCC(=O)Nc2sc3c(c2C#N)CC(C)(C)NC3(C)C)c(C(C)C)cc1Cl	32	5	5	-12	35	11
Cc1[nH]c(-c2ccc3c(c2)OCO3)nc1C(=O)O	-3	7	-1	-14	-8	8
Cn1c(=O)c2c(nc(NCc3ccco3)n2C/C=C/c2ccccc2)n(C)c1=O	39	20	.	55*	41	90*
Cc1cccc2nc(CSc3nnc4ccccn34)cn12	1	-119	8	50*	-14	-42
CC1CCCCC1NC(=O)c1cc(Cl)nc2ccccc12 (stereo not drawn)	-3	22	.	6	-1	.
O=C(CNC(=O)c1ccccc1Br)N/N=C/c1cc(Br)ccc1O	43	17	1	10	-2	70*
COc1ccc(/C(N)=N/OC(=O)CSc2ccccc2)cc1	5	-140	4	19	-57	-162
COc1cccc(C=C(C(C)=O)C(=O)c2ccccc2)c1	14	17	.	51*	14	.
COc1ccc([C@H]2C[C@H](n3cc(-c4ccc(F)cc4)nn3)[C@@H](O)CN2Cc2cccs2)cc1	2	8	.	-8	21	.
O=C(NNC(=S)NC(=O)c1ccccc1Cl)c1cccc([N+](=O)[O-])c1	1	14	2	2	15	3
Cc1ccc(-c2cc3onc(-c4ccccc4)c3c(=O)n2C)cc1	78*	18	.	102*	89*	.
CC(=O)c1cccc(N/C=C\C(=O)c2ccc(C)cc2)c1	52*	-133	2	19	-37	-159
Cc1ccc(SC[C@H](C)CN2CCC(NC(=O)OCc3ccccc3)CCC2=O)cc1 (stereo partly drawn)	3	-12	.	0	15	.
Cc1cccc2nc(CSc3nc4[nH]ncc4c(=O)n3-c3ccccc3Cl)cc(=O)n12	1	22	-1	12	10	15
COC(=O)c1ccc(CNC(=O)C(C)N=C2NS(=O)(=O)c3ccccc32)cc1 (stereo not drawn)	-7	7	.	0	-8	.
CC(=O)Nc1ccc(/C=C2\CCc3ccccc3C2=O)cc1	39	-234	7	76*	71*	-118
Cc1cc(C(=O)COC(=O)c2ccc[nH]c2=O)c(C)n1-c1ccccc1F	59*	45*	5	59*	33	26
O=C(NCC1CCCN(Cc2ccc3nonc3c2)C1)c1ccc(F)cc1 (stereo not drawn)	5	13	-11	7	71*	23
O=C(O)CSc1nc2sc3c(c2c(=O)n1Cc1ccccc1)CCCCC3	27	-191	5	51*	57*	-230
SMILES	C8 TRAIL sens	HIF-2a block	HSP90 refold inh	TWEAK Fn14 block	TROY NFkB inh	aSyn 5UTR inh
CC(=O)OC[C@H]1O[C@@H](O/N=C/[C@@H](C)[C@H](OCc2ccccc2)C(C)C)[C@H](OC(C)=O)[C@@H](OC(C)=O)[C@@H]1OC(C)=O	.	.	2	.	.	14
COc1ccc(S(=O)(=O)c2ccc(OC)cc2)cc1	-6	9	4	1	-11	-3
COc1ccc(-c2cc(C(=O)OCC(=O)c3c(N)n(C)c(=O)n(C)c3=O)c3ccccc3n2)cc1	16	-18	-2	12	-61	4
CCN(CC)C(=O)CSc1n[nH]c(=S)n1N	-22	11	1	84*	7	3
Cc1ccc(C)c(OCCn2ccnc2)c1	-10	19	-5	6	-6	13
Cc1cc(=O)[nH]c(N2CCN(c3ccc(Cl)cc3)CC2)n1	-4	4	-2	-4	1	8
O=C(Nc1nc2cc3c(cc2s1)OCO3)c1cccc(N2C(=O)CCC2=O)c1	56*	-120	2	10	-27	-8
c1ccc(CCNc2ccnc3cc4ccccc4cc23)cc1	33	-3	0	-16	12	117*
Nc1nc(Cl)nc2c1ncn2C1CC(O)C(CO)O1 (stereo not drawn)	2	11	.	-22	1	87*
CCCc1ccc(C2C3=C(CC(C)(C)CC3=O)NC3=C2C(=O)c2ccccc23)cc1 (stereo not drawn)	9	-16	1	55*	22	-14
COC(=O)CNC(=O)CN1C(=O)N(c2ccccc2)C(N(O)C(=O)Nc2ccccc2)C1(C)C (stereo not drawn)	-10	-11	-1	81*	-9	17
Cc1ccc(OCc2nc3ccccc3n2C(C(=O)Nc2c(C)cccc2C)C2CC2)cc1 (stereo not drawn)	0	3	.	.	.	.
COc1ccc(-c2cn3c(n2)CCC3)cc1	11	-168	-2	-3	-62	-91
COc1cc(C(=O)Nc2nc(C)c(Cc3ccc4c(c3)OCO4)s2)cc(OC)c1OC	-22	-34	-3	36	36	-25
CC(C)CC(/C(O)=C(\C#N)c1nc2ccccc2[nH]1)N1C(=O)c2ccccc2C1=O (stereo not drawn)	65*	33	10	16	15	65*
CCOC(=O)Cc1csc(Nc2ccc(Cl)cc2)n1	2	13	-1	-19	-71	-23
O=NN(CCF)C(=O)NC1CCS(=O)(=O)CC1	-4	1	.	-1	0	.
COc1ccc(C2(C(=O)c3ccccc3)C(=O)c3ccccc3C2=O)cc1	55*	-129	-4	17	-15	-13
FC(F)(F)c1ccc(-c2csc(-c3ccno3)n2)cc1	-7	-129	-2	-17	-39	-34
CC(C)C[C@H]1CN(CCCC[C@@H]2CNC(=O)C(=O)N2Cc2ccccc2)C(=O)C(=O)N1CCc1ccccc1	-7	16	.	7	-11	.
CCOc1ccc(/C=C2\CCC(C3CCCC3)C2=O)cc1OC (stereo not drawn)	-5	-132	-1	-20	-49	-45
CNC(=O)c1ccc(Oc2ccc(C(=O)NC)cc2)cc1	0	-10	0	-5	9	7
Cc1ccccc1-n1nnnc1SCC(N)=O	3	10	2	1	-8	6
